PubChem BioAssay (NCI)
This is part of a sample that, as a whole, favours compounds with a hit. Of some 83,000 tested, about 20% had one in any assay.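 Step 1: grow cells in 96-well plates. Step 2: add test compound at a single concentration. Step 3: incubate 48 h. Step 4: record percent growth.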 Active and inactive are the calls of the source.

tested on: OVCAR-5 ovarian; experiment: NCI-60 one-dose screen, 48 h (100 = growth as untreated, 0 = no growth, -100 = all killed); conditions: 10 µM unless noted
Method: Growth inhibition of the OVCAR-5 human tumor cell line is measured as a screen for anti-cancer activity. Cells are grown in 96 well plates and exposed to the test compound for 48 hours. Compounds are tested at a single concentration, which is 10^-5 M for most compounds. The reported endpoint is percent growth (GI% or GIPRCNT), where numbers from 0 - 100% represent growth inhibition, and numbers from -100% - 0 represent cell death. For example, a value of 40 represents 60% growth inhibition. A value of 0 means no net growth occurred over the course of the experiment. A value of -40 indicates 40% of cells at the beginning of the experiment died by the end of the experiment. A value of -100 means all cells are dead at the end of the experiment.
NCI-60 Human Tumor Cell Lines Screen was performed using the standard one-dose NCI protocol, which is described in more detail at https://dtp.cancer.gov/discovery_development/nci-60/default.htm.
Compounds with GIPRCNT values below 10 were considered active. Activity score was based on GIPRCNT using the following formula: […]
Score is 0 for GIPRCNT values of 100 or above, 50 for GIPRCNT values of 0, and 100 for GIPRCNT values of -100.

SMILES | growth
CCCCc1ccc(NS(=O)(=O)c2cc3c4c(c2)CCN4C(=O)CC3)cc1 | 52.5% (inactive)
C1CCN(c2nc(N3CCCCC3)nc(N3CCOCC3)n2)CC1 | 122% (inactive)
Cc1cc2c(c(C)c1Cl)C(=O)/C(=C/c1ccco1)O2 | 114% (inactive)
COc1ccc(-c2c(-c3ccc(OC)c(O)c3)cnc3ncnn23)cc1 | 103% (inactive)
O=c1nc2sc3nc4ccccc4cc3cc-2s1 | 120% (inactive)
O=C(NN1C(=O)CSC1c1ccc(Cl)cc1)c1[nH]c2ccc(F)cc2c1-c1ccccc1 (stereo not given) | 72% (inactive)
COc1ccc(CCN2C(=O)CCSC2=S)cc1OC | 96.8% (inactive)
O=C(c1nc2ccccc2[nH]1)C1C(c2cccc([N+](=O)[O-])c2)C2CC3CCCCC3N2[C@@]12C(=O)Nc1cc(Cl)ccc12 (stereo not given in full) | 32% (inactive)
NC1C(N)C(N)C1N (stereo not given) | 95.7% (inactive)
COc1cc(C(=O)NN=C2c3ccccc3-c3ccccc32)cc(OC)c1OC | 63.4% (inactive)
CN(CCc1ccccc1)C(=S)N(C(=O)c1ccc([N+](=O)[O-])cc1)c1ccc(Cl)cc1 | 100% (inactive)
O=C(CSc1nc2ccccc2c(=O)n1-c1ccccc1)Nc1ccc(C(=O)/C=C/c2ccc(Cl)cc2)cc1 | 98.4% (inactive)
CN1C(=O)N(C)C2Nn3c(s/c(=C4\C(=O)N(CCc5ccccc5)c5ccccc54)c3=O)=NC21 (stereo not given) | 75.2% (inactive)
Cc1ccc(OCCCCCCNCCO)c(C)c1 | 35.9% (inactive)
COc1ccc(C2=C(c3cccc(OC)c3)C(=O)c3ccc(C)nc3C2=O)cc1 | 104% (inactive)
Cc1ccc(Cc2cnc(NC(=O)CN3C(=O)/C(=C\c4ccccc4)SC3=S)s2)cc1 | 101% (inactive)
O=c1c(-c2nc3ccccc3[nH]2)cc2ccccc2n1Cc1cn(Cc2ccc(N3CCOCC3)cc2)nn1 | 77.3% (inactive)
COc1ccc2occ(C3=C(c4c[nH]c5ccccc45)C(=O)NC3=O)c2c1 | 68.6% (inactive)
CCOC(=O)c1sc(-c2ccc(OS(=O)(=O)c3ccccc3[N+](=O)[O-])c(C=O)c2)nc1C | 73.6% (inactive)
CCOc1cccc(/C=N\Nc2nc(=O)cc(C(=O)OC)s2)c1O | 92.9% (inactive)

SMILES | growth
CCN1C(=O)N(CC)C2Nn3c(s/c(=C\c4ccccc4F)c3=O)=NC21 (stereo not given) | 76.5% (inactive)
COC(=O)/C(CCC=C(C)C)=C1\[C@@H](OC(C)=O)C[C@@]2(C)[C@H]1C[C@@H](O)[C@H]1[C@@]3(C)CC[C@H](NCc4ccccc4)[C@@H](C)[C@@H]3CC[C@@]12C | 88.7% (inactive)
COC(=O)c1c2c(c(C)[n+]([O-])c1C)C(=O)C(NCc1ccc(Br)cc1)=CC2=O | 69.1% (inactive)
CN(C)/C=C1\SC(=Nc2ccc(Cl)cc2)NC1=O | 96% (inactive)
CCC(C)(C)C(=O)O[C@H]1C[C@@H](C)C=C2C=C[C@H](C)[C@H](CC[C@@H]3CC=CC(=O)O3)[C@H]21 | 142% (inactive)
COc1cc(C2C3=C(COC3=O)N(CCO)c3cc4c(cc32)OCCO4)cc(OC)c1O (stereo not given) | 87.4% (inactive)
O=C(Nc1ccc(Br)cc1F)c1cc(I)ccc1O | 24.2% (inactive)
Nc1n[nH]c2ccc([C@@H]3Nc4ccc5[nH]ncc5c4[C@H]4[C@H]5CCC(C5)[C@H]43)cc12 | 34.9% (inactive)
O=C(N=Nc1c(O)[nH]c2ccccc12)c1oc2ccccc2c1CN1CCN(c2ccccc2)CC1 | 3.76% (active)
O=C(NC1CCN(Cc2ccccc2)CC1)c1cc(C(=O)NC2CCN(Cc3ccccc3)CC2)cc(C(=O)NC2CCN(Cc3ccccc3)CC2)c1 | 112% (inactive)
COc1cc2nc(NC3CCC3)nc(NC3CCN(C(C)C)CC3)c2cc1OC | 97.2% (inactive)
CCOC(=O)C1=C(C)N=c2s/c(=C\c3cc(Cl)ccc3O)c(=O)n2C1c1ccc(OC)cc1 (stereo not given) | 93.1% (inactive)
O=C(Nc1ccc(Cl)cc1F)c1cc(Br)ccc1O | 22% (inactive)
O=C(NC1CCN(Cc2ccccc2)CC1)c1cc2nc(-c3ccc(Cl)s3)cc(C(F)(F)F)n2n1 | 93.2% (inactive)
COc1ccc(Nc2nc(N/N=C/c3ccc(O)cc3)nc(Nc3ccc([N+](=O)[O-])cc3)n2)cc1 | 109% (inactive)
O=c1oc2ccc(Br)cc2c(=O)n1-c1ccc(I)cc1F | 22% (inactive)
CC1=C(C(=O)OCC2CCN(C(=O)OC(C)(C)C)CC2)[C@@H](c2cccc(C#N)c2)C2=C(CC(C)(C)CC2=O)N1 | 70.2% (inactive)
COC(=O)/C(=C\c1c(-c2ccccc2)[nH]c2ccccc12)S(C)(=O)=O | 83.5% (inactive)
O=C1N=c2ccccc2=C1c1sc(=Nc2ccccc2)n(Nc2ccccc2)c1O | 101% (inactive)
COc1ccc(-c2nocc2-c2cccs2)cc1 | 88.9% (inactive)
